The results in this text go back to PubChem BioAssay (NCI).

The panel holds about 83,000 compounds, 20% with a hit somewhere; the sample as a whole holds those more often.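 Results are percent growth after 48 hours of single-concentration exposure. 100 means growth as in untreated cells, lower positive values show inhibition; negative values down to -100 show cell death.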 Unmarked numbers belong to inactive results. Calls of active or inactive are those of the source. Rule for the calls: active = growth percent below 10; inactive = the rest.

Some test systems named below: RPMI-8226 leukemia; OVCAR-8 ovarian; OVCAR-5 ovarian; OVCAR-4 ovarian; SK-OV-3 ovarian; IGROV1 ovarian; OVCAR-3 ovarian; HS 578T breast; NCI/ADR-RES ovarian; T-47D breast; BT-549 breast; MDA-MB-435 melanoma; SW-620 colon; MCF7 breast; HCT-116 colon; HCC-2998 colon; KM12 colon.
Common to all, as to assay: NCI-60 one-dose screen, 48 h (100 = growth as untreated, 0 = no growth, -100 = all killed)
What all share (conditions): 10 µM unless noted

For the molecule `CSc1nc2c(c(=O)n1C)C(c1ccccc1)C1=C(N2)/C(=C/c2ccccc2)CCC1` (stereo not drawn), the growth in the assay with RPMI-8226 leukemia is 39.5%; with OVCAR-8 ovarian, 63.7%; in the assay on OVCAR-5 ovarian, 113%; with OVCAR-4 ovarian, 68.3%; in the assay with SK-OV-3 ovarian it was 107%; in the assay with IGROV1 ovarian, 47.2%. For the same molecule, the growth in the assay with OVCAR-3 ovarian was 52.8%; in the assay on HS 578T breast, 61%; in the assay with NCI/ADR-RES ovarian, 38.3%; with T-47D breast, 57%; with BT-549 breast it was 37.9%; in the assay on MDA-MB-435 melanoma, 4.1% (active). Besides, the growth is 47.1% in the assay with SW-620 colon; 56.7% with MCF7 breast; 39.5% with HCT-116 colon; 71.4% in the assay on HCC-2998 colon; 71.4% in the assay on KM12 colon.
In the case of `C=C(C[C@@](O)(C(=O)Oc1ccccc1)C(=O)C1CCCCC1)c1ccccc1`, the growth in the assay with RPMI-8226 leukemia is 92%; with OVCAR-8 ovarian it was 101%; in the assay on OVCAR-5 ovarian, 103%; in the assay with OVCAR-4 ovarian, 97.8%; with SK-OV-3 ovarian, 105%; in the assay on IGROV1 ovarian it was 110%. Besides, the growth is 106% in the assay on OVCAR-3 ovarian; 106% in the assay with HS 578T breast; 101% in the assay on NCI/ADR-RES ovarian; 96.2% in the assay on T-47D breast; 105% with BT-549 breast; 102% in the assay with MDA-MB-435 melanoma. Besides, the growth is 107% in the assay with SW-620 colon; 100% with MCF7 breast; 92.7% in the assay with HCT-116 colon; 105% in the assay with HCC-2998 colon; 105% in the assay on KM12 colon.
Turning to `COc1ccc(-c2noc(N)c2-c2cc(OC)c3c(c2)OCO3)cc1`, the growth in the assay with RPMI-8226 leukemia was 7.65% (active); in the assay with OVCAR-8 ovarian, 26.6%; with OVCAR-5 ovarian, 61.6%; with OVCAR-4 ovarian it was 91.7%; in the assay on SK-OV-3 ovarian, 27.6%; in the assay with IGROV1 ovarian, 44.6%. Besides, the growth in the assay on OVCAR-3 ovarian is -9.87% (active); in the assay on HS 578T breast, 21.4%; in the assay with NCI/ADR-RES ovarian, 9.7% (active); in the assay with T-47D breast, 33.7%; in the assay with BT-549 breast it was 48%; with MDA-MB-435 melanoma, -59.3% (active). Also, the growth in the assay with SW-620 colon was 17.5%; with MCF7 breast it was 19.1%; in the assay on HCT-116 colon, 20%; with HCC-2998 colon it was 46%; in the assay with KM12 colon, 23.9%.
On to `Cc1ccc(NC(=O)Nc2ccc(-c3cccnc3)cc2N2CCC(CO)CC2)cc1`, for which the growth was 19.4% in the assay with RPMI-8226 leukemia; 44.2% in the assay with OVCAR-8 ovarian; 43.6% in the assay on OVCAR-5 ovarian; 45% in the assay on OVCAR-4 ovarian; 28.4% with SK-OV-3 ovarian; 63.1% with IGROV1 ovarian. The growth with OVCAR-3 ovarian was 4.71% (active); in the assay on HS 578T breast, 10.6%; in the assay with NCI/ADR-RES ovarian, 40%; in the assay with T-47D breast, 42.7%; in the assay on BT-549 breast it was 25.2%; with MDA-MB-435 melanoma, 4.25% (active). In addition, the growth was 20.3% in the assay on SW-620 colon; 9.77% (active) with MCF7 breast; 8.43% (active) in the assay on HCT-116 colon; 14.1% in the assay on HCC-2998 colon; 20.1% in the assay with KM12 colon.
Consider `N#Cc1c(N)[nH]c(S)c1C#N`, for which the growth in the assay on RPMI-8226 leukemia was 107%; with OVCAR-8 ovarian, 101%; with OVCAR-5 ovarian it was 99.7%; in the assay on OVCAR-4 ovarian it was 109%; with SK-OV-3 ovarian, 100%; with IGROV1 ovarian, 107%. In addition, the growth was 120% with OVCAR-3 ovarian; 104% with HS 578T breast; 116% with NCI/ADR-RES ovarian; 89.3% with T-47D breast; 99.4% in the assay on BT-549 breast; 98.4% with MDA-MB-435 melanoma. In addition, the growth in the assay with SW-620 colon is 107%; in the assay with MCF7 breast, 92.1%; in the assay on HCT-116 colon, 97.9%; in the assay on HCC-2998 colon it was 95.6%; in the assay with KM12 colon, 116%.
For `S=C1SCN(Cc2ccccc2)CN1Cc1ccco1`, the growth in the assay with RPMI-8226 leukemia was 37.5%; with OVCAR-8 ovarian it was 89.1%; in the assay with OVCAR-5 ovarian, 120%; in the assay with OVCAR-4 ovarian, 99.9%; with SK-OV-3 ovarian, 96.2%; with IGROV1 ovarian, 84.4%. Also, the growth in the assay on OVCAR-3 ovarian was 75.3%; with HS 578T breast, 109%; in the assay with NCI/ADR-RES ovarian it was 99.2%; in the assay with T-47D breast it was 59.3%; in the assay with BT-549 breast it was 102%; in the assay with MDA-MB-435 melanoma, 37.8%. In addition, the growth is 41.7% in the assay with SW-620 colon; 18.2% in the assay on MCF7 breast; 25.5% in the assay on HCT-116 colon; 103% with HCC-2998 colon; 58.2% with KM12 colon.
Consider `COc1ccc(COC(C)=O)cc1`, for which the growth with RPMI-8226 leukemia is 103%; with OVCAR-8 ovarian, 106%; with OVCAR-5 ovarian, 98.1%; with OVCAR-4 ovarian it was 120%; in the assay with SK-OV-3 ovarian, 113%; in the assay with IGROV1 ovarian it was 142%. Further, the growth with OVCAR-3 ovarian is 110%; in the assay with HS 578T breast, 105%; with NCI/ADR-RES ovarian, 116%; in the assay on T-47D breast, 102%; with BT-549 breast it was 99.7%; in the assay with MDA-MB-435 melanoma, 111%. Further, the growth in the assay with SW-620 colon is 98.8%; in the assay on MCF7 breast, 102%; in the assay with HCT-116 colon it was 107%; in the assay with HCC-2998 colon it was 114%; in the assay with KM12 colon, 104%.
For the molecule `O=C1OC(c2ccc(-c3ccccc3)cc2)=C/C1=C/c1cccs1`, the growth in the assay with RPMI-8226 leukemia is 138%; in the assay on OVCAR-8 ovarian, 78.9%; in the assay on OVCAR-5 ovarian, 98.5%; with OVCAR-4 ovarian it was 65.5%; in the assay on SK-OV-3 ovarian, 128%; in the assay with IGROV1 ovarian it was 93%. The growth in the assay with OVCAR-3 ovarian is 89.2%; with HS 578T breast, 98.4%; with NCI/ADR-RES ovarian it was 86.5%; in the assay on T-47D breast it was 33.6%; in the assay on BT-549 breast it was 92%; in the assay on MDA-MB-435 melanoma it was 99%. For the same molecule, the growth is 105% in the assay on SW-620 colon; 41.6% in the assay on MCF7 breast; 93.3% in the assay on HCT-116 colon; 112% with HCC-2998 colon; 88.1% with KM12 colon.
As to `O=C(Nc1ccc(Cl)cc1Cl)Nc1ccc(-c2cccnc2)cc1N1CCC(CO)CC1`, the growth with RPMI-8226 leukemia was 9.15% (active); with OVCAR-8 ovarian, 32.8%; in the assay with OVCAR-5 ovarian, 48.5%; in the assay with OVCAR-4 ovarian it was 53.2%; with SK-OV-3 ovarian, 4.28% (active); in the assay with IGROV1 ovarian, 34.8%. The growth in the assay with OVCAR-3 ovarian was 24.9%; in the assay with HS 578T breast, 36.4%; with NCI/ADR-RES ovarian it was 30.7%; with T-47D breast it was 17.5%; with BT-549 breast, 66.6%; in the assay on MDA-MB-435 melanoma, 21.4%. Further, the growth was 17.6% in the assay on SW-620 colon; 20% in the assay on MCF7 breast; 18.1% with HCT-116 colon; 35.2% in the assay on HCC-2998 colon; 25.3% in the assay with KM12 colon.
